Source: PubChem BioAssay (NCATS)
Inconclusive results are not listed. A call without a number means that no potency is given here. Activity calls are given as the source filed them. Calls follow the shape of the dose curve; as a rule, active = well fitted cell-killing curve with a large enough effect; inconclusive = small, poorly fitted or top-dose-only effect; inactive = no such curve, though single readings can be large or run the other way.
Potency is read from the fitted curve at half-maximal effect.

Experiment: qHTS of pediatric cancer cell lines to identify multiple opportunities for drug repurposing: Primary screen for NB1643 cells (AID 1347099); also: nearly all actives have a fitted effect of over 50% in size
Details: NB1643 neuroblastoma viability, CellTiter-Glo luminescence, 48 h; series mostly up to 46 µM
Excerpt: Drug repurposing or repositioning has been offered as a strategy for drug development in oncology programs. This approach has special potential for childhood cancers and other rare or orphan diseases, where the expected return on new drug development has been a disincentive to pharmaceuticals. […] In this project we exploit the poly-pharmacology of drugs to discover new indications via phenotypic screening of a panel of 19 well-characterized cell lines derived from solid tumors seen in children and adolescents. The goal is to identify approved drugs with previously unrecognized anticancer properties that has the potential to reveal new mechanisms and biological processes involved in carcinogenesis or drug resistance. We employed a titration-based paradigm (quantitative high-throughput screening or qHTS), where all compounds were tested at multiple concentrations for their effect on cell viability. Concentration-response curves (CRCs) were derived directly from the primary screen, and both potency and efficacy values were used to identify compounds with robust bioactivity profiles. We screened the NIH Chemical Genomics Center (NCGC) Pharmaceutical Collection (NPC) and Mechanism Interrogation Plate (MIPE) small molecule collections of approved and investigational compounds against these cell lines; and measured metabolically active cells after 48 hours of compound treatment as a proxy for cell viability. […] Assay Submitter: Nathalia J. Martinez, National Center for Advancing Translational Sciences, National Institutes of Health, Rockville, MD, USA; email: natalia.martinez@nih.gov Shen, M et al. Quantitative high-throughput phenotypic screening of pediatric cancer cell lines identifies multiple opportunities for drug repurposing. Oncotarget 2017 Dec 19;9(4):4758-4772. PMID 29435139.
The cells were obtained from University of North Carolina (UNC), Pediatric Preclinical Testing Program (PPT), and Coriell Institute (CI). qHTS cell viability assay: Cells were assayed in growth media at a density of 500-1,000 cells/well. Five microliters of cells were dispensed into 1,536-well, white, solid-bottom, TC-treated plates (Greiner Bio One) using a multidrop dispenser and incubated at 37 degrees C, 5% CO2, under a humidified atmosphere for 5 hours. Twenty-three nanoliters of compounds and controls (neutral control DMSO or positive control bortezomib at final concentration of 2.3 µM) were subsequently transferred by Kalypsys pintool. For primary screens, the MIPE collection was tested at 11-point dilutions (final concentrations range from 0.78 nM to 46 µM) and the NPC collection at 8-point dilutions (final concentrations range from 0.59 nM to 46 µM). Compounds tested in follow-up screens were assayed at 11-point dilutions. Cells were incubated for 48 hours, followed by addition of 3 µL of CellTiter-Glo (Promega). After a 15 min incubation at room temperature, samples were analyzed for luminescence intensity using a ViewLux High-throughput CCD imager equipped with clear filters.
For `COP(=S)(OC)Oc1ccc(SC)c(C)c1`, the Potency was “inactive”. With `CN1CC[C@]23c4c5ccc(O)c4O[C@H]2[C@@H](O)CC[C@H]3[C@H]1C5` the Potency was “inactive”. With `Clc1cccc(SC2CCNCC2)n1` the Potency was “inactive”. For `Clc1ccccc1N1CCNCC1`, the Potency was “inactive”. For `COc1c2c(cc3c1OCO3)CCN(C)C2`, the Potency was “inactive”. With `NC1=NC(=O)C(c2ccccc2)O1` (stereo not given) the Potency was “inactive”. With `CC(C)N(CCC(C(N)=O)(c1ccccc1)c1ccccn1)C(C)C` (stereo not given) the Potency was “inactive”. With `CCN[C@@H](C)Cc1ccccc1` the Potency was “inactive”. With `O=C(O)c1ccc(=O)[nH]c1` the Potency was “inactive”. With `COc1ccc2c3c1O[C@H]1[C@H](O)CC[C@H]4[C@@H](C2)N(C)CC[C@@]341` the Potency was “inactive”. With `CC(=O)OCC1=C(C(=O)O)N2C(=O)[C@@H](N)[C@H]2SC1` the Potency was “inactive”. For `C[C@H]1[C@@H]2Cc3ccc(O)cc3[C@@]1(C)CCN2C`, the Potency was “inactive”. In the case of `C#CC(O)(C=CCl)CC` (stereo not given), the Potency is reported as “inactive”. For `[N-]=[N+]=CC(=O)OC[C@H](N)C(=O)O`, the Potency was “inactive”. In the case of `CC(=O)NC1CCSC1=O` (stereo not given), the Potency is reported as “inactive”. With `Nc1ccccc1C(=O)O` the Potency was “inactive”. For `COc1cc(CCN)cc(OC)c1OC`, the Potency was “inactive”. For `CCCCCCCCCC(=O)O[C@H]1CC[C@H]2[C@@H]3CCC4=CC(=O)CC[C@@H]4[C@H]3CC[C@]12C`, the Potency was “inactive”. For `CCCCCCC(=O)CCCCCC/C=C/C[C@@H](O)[C@H](O)[C@@](N)(CO)C(=O)O`, the Potency was “inactive”. With `NC(=O)CS(=O)C(c1ccccc1)c1ccccc1` (stereo not given) the Potency was “inactive”. For `CCc1cc2c(s1)-n1c(C)nnc1CN=C2c1ccccc1Cl`, the Potency was “inactive”. With `CN1C(=O)NC(=O)C(C)(C2=CCCCC2)C1=O` (stereo not given) the Potency was “inactive”. With `C[C@]12CCC(=O)C=C1CC[C@@H]1[C@H]3CC[C@](C)(O)[C@@]3(C)CC[C@@H]12` the Potency was 34.7 µM (active). With `C=CCN1C[C@H](C)N([C@H](c2ccc(C(=O)N(CC)CC)cc2)c2cccc(OC)c2)C[C@H]1C` the Potency was “inactive”. For `CC(=O)C1CCOC1=O` (stereo not given), the Potency was “inactive”. In the case of `NC(=O)c1cc([N+](=O)[O-])cc([N+](=O)[O-])c1`, the Potency is reported as “inactive”. With `COc1cc(CC(C)N)cc(OC)c1OC` (stereo not given) the Potency was “inactive”. In the case of `ClCCN1CCCC1`, the Potency is reported as “inactive”. For `CCN(CC)CCc1c[nH]c2ccccc12`, the Potency was “inactive”. For `Cc1ncsc1CCCl`, the Potency was “inactive”. For `CCC(C)C(C)(COC(N)=O)COC(N)=O` (stereo not given), the Potency was “inactive”. For `O=C(CCCN1CCC2(CC1)C(=O)NCN2c1ccccc1)c1ccc(F)cc1`, the Potency was “inactive”. For `C[N+]1(CCF)[C@@H]2CC[C@H]1CC(OC(=O)C(O)(c1ccccc1)c1ccccc1)C2` (stereo not given in full), the Potency was “inactive”. In the case of `CCC1(c2ccccc2)C(=O)N(COC)C(=O)N(COC)C1=O`, the Potency is reported as “inactive”. For `C[C@]12CC[C@@H]3c4ccc(OC(=O)N(CCCl)CCCl)cc4CC[C@H]3[C@@H]1CC[C@@H]2OP(=O)(O)O`, the Potency was “inactive”. In the case of `CN(C)CCc1c[nH]c2cccc(OP(=O)(O)O)c12`, the Potency is reported as “inactive”. With `O=c1[nH]c2ccccc2n1C1CCNCC1` the Potency was “inactive”. With `C[C@H](N)C(=O)c1ccccc1` the Potency was “inactive”. With `Nc1ccccc1` the Potency was “inactive”. For `C[C@]12CC[C@@H]3c4ccc(OC(=O)N(CCCl)CCCl)cc4CC[C@H]3[C@@H]1CC[C@@H]2O`, the Potency was “inactive”.
